Screens from PubChem.
Pf growth 96h – P. falciparum growth inhibition at 96 hours; P. falciparum luciferase reporter growth, 96 h; Potency, µM (top dose mostly 28.7 µM), without a hit: top-dose activity change, negative = inhibition, actives largely listed as inhibitors; 320,000 tested, 6.9% active; also: potency is read from the fitted curve at half-maximal effect; % is scaled to controls: 0 for no effect and ±100 for the full control effect
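Parasite growth measured via integrated firefly luciferase reporter in P. falciparum. Infected erythrocytes at 2% hematocrit, 0.05% parasitemia final were treated 96 hours at 37 C under 5% CO2, and luminescence was read.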
Cycloheximide cs – counter-screen hit for Shiga toxin inhibitors, cycloheximide; max response, %; cell reporter, cycloheximide protein synthesis inhibition counterscreen; 300,000 tested, 12% active; in the data active = max response mostly above about 13%, no sharp cut-off; inactive = mostly below about 14%; also: read at 38.3 µM for the half of the compounds with a filed dose; 0% is about no effect
NS1 inh – blocks influenza NS1 protein function; 270,000 tested, 0.4% active; Potency, µM (series often up to 46.1 µM), for the others: at the highest dose activity, positive = more growth; calls by dose curve; also: potency is read from the fitted curve at half-maximal effect; actives are rising curves; nearly all actives have a fitted effect of over 50% in size
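Recovery from NS1-induced slow growth read by OD600 in budding yeast switched to galactose assay medium (pH 6.0, -URA) at 1:100 dilution. Compound 23 nl per well; the matching strain lacking NS1 serves as control.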
Shiga inhibitor – inhibitors of Shiga toxin in Vero cells | inhibition, % at 38.7 µM | 290,000 tested, 9.2% active | AID 2315 | Vero cells, Shiga toxin protein synthesis inhibition reporter; in the data active = inhibition mostly above about 28%, no sharp cut-off; inactive = mostly below about 43%; also: 0% is about no effect
SARS PLpro yeast – blocks SARS-CoV papain-like protease in a yeast assay. S. cerevisiae expressing SARS-CoV PLpro, growth rescue. Potency, µM (doses to about 32.9 µM), inactives show top-dose activity, positive = growth rescue, usual class: activators. 330,000 tested, 0.19% active; calls by dose curve; also: potency is read from the fitted curve at half-maximal effect; 0% is about no effect; nearly all actives have a fitted effect of over 55% in size
Pf growth 48h – inhibits P. falciparum growth in the first generation, 48 h. P. falciparum luciferase growth in erythrocytes, 48 h. Potency, µM (doses to about 28.7 µM), for inactives: at the highest dose activity change, negative = inhibition, most hits filed as inhibitors. 310,000 tested, 5.9% active. AID 504832; also: potency is read from the fitted curve at half-maximal effect; % is scaled to controls: 0 for no effect and ±100 for the full control effect
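A one-generation exposure of luciferase-tagged malaria parasites in RPMI 1640/Albumax erythrocyte culture, 37 C and 5% CO2. Inhibition is inferred from decreased luminescence after adding detection reagent.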
* marks the source's active call; other numbers are inactive results; [ ] = remark or other dose. Most compounds without a hit are left out; they make up all but 21% or so of the library. Unless noted, calls follow the shape of the dose curve; as a rule, active = well fitted inhibition curve with a large enough effect; inconclusive = small, poorly fitted or top-dose-only effect, or another doubt; inactive = no such curve, though single readings can be large or run the other way.

How did CC(NS(=O)(=O)/C=C/c1ccccc1)c1ccccc1 (configuration not stated) do in these assays?
Pf growth 96h: 5%; Cycloheximide cs: 1; Shiga inhibitor: -5; SARS PLpro yeast: -5%; Pf growth 48h: 0%

What do the screens show for `COc1ccc(NC(=O)CN(C)C(=O)CNC(=O)c2ccc(C)s2)cc1`?
Pf growth 96h: 1%; SARS PLpro yeast: 3%; Pf growth 48h: 29%

Results for Cc1ccc(CNc2nc(-c3cccnc3)nc3ccccc23)cc1 ?
Pf growth 96h: inconclusive; Cycloheximide cs: 8; NS1 inh: -88%; Shiga inhibitor: -2; SARS PLpro yeast: -17%; Pf growth 48h: 6.6µM*

What do the screens show for `COc1cccc(NC(=O)NCc2c(-c3ccccc3)noc2C)c1`?
Pf growth 96h: -27%; Cycloheximide cs: -2; NS1 inh: -2%; Shiga inhibitor: -17; SARS PLpro yeast: 0%; Pf growth 48h: inconclusive

What do the screens show for `COCCn1c(C)cc(C(=O)COC(=O)c2ccc3c(c2)NC(=O)CS3)c1C`?
Pf growth 96h: inconclusive; Cycloheximide cs: 28*; NS1 inh: 24%; Shiga inhibitor: 66*; SARS PLpro yeast: -1%; Pf growth 48h: -9%

Results for Cc1sc(NC(=O)Cc2ccc3c(c2)OCO3)nc1-c1ccc2c(c1)CCN2C(=O)c1ccc(F)cc1 ?
Pf growth 96h: 5%; Cycloheximide cs: -5; NS1 inh: 17%; Shiga inhibitor: -8; SARS PLpro yeast: 29%; Pf growth 48h: 9.3µM*

How did C=C(C)COc1ccc2c(C)c(CCC(=O)NC3CC3)c(=O)oc2c1 do in these assays?
Pf growth 96h: 10µM*; Cycloheximide cs: 22*; NS1 inh: -31%; Shiga inhibitor: 19; SARS PLpro yeast: -5%; Pf growth 48h: 10µM*

Results for CN(C)CCSc1nc(N)c2c3c(sc2n1)CN(C)CC3 ?
Pf growth 96h: inconclusive; Cycloheximide cs: 11; NS1 inh: 3%; Shiga inhibitor: -6; SARS PLpro yeast: 6%; Pf growth 48h: 4.1µM*

Results for COc1cc(-c2cc(OC)c3c(C)oc(C)c3c(=O)c2)ccc1O ?
Pf growth 96h: 3.7µM*; Cycloheximide cs: -3; NS1 inh: -23%; Shiga inhibitor: -9; SARS PLpro yeast: -2%; Pf growth 48h: inconclusive

How did CC(C)CCNC(=O)CCC(=O)NNc1nc2ccccc2c2nc(-c3ccccc3)nn12 do in these assays?
Pf growth 96h: 10µM*; Cycloheximide cs: 5; NS1 inh: -6%; Shiga inhibitor: -3; SARS PLpro yeast: 20%; Pf growth 48h: 15%

How did Cc1ccc(Nc2nc(/N=C/NO)n[nH]2)cc1C do in these assays?
Pf growth 96h: inactive; Cycloheximide cs: 27*; Shiga inhibitor: 65*; SARS PLpro yeast: -3%; Pf growth 48h: 198%

How did NCCc1ccc(OCc2ccccc2)c(OCc2ccccc2)c1 do in these assays?
Pf growth 96h: 10µM*; SARS PLpro yeast: -2%; Pf growth 48h: inconclusive

How did COc1ccc(C(=O)NC(=S)N2CCC(C)CC2)cc1Br do in these assays?
Pf growth 96h: inconclusive; Cycloheximide cs: 18*; NS1 inh: -18%; Shiga inhibitor: 29*; SARS PLpro yeast: 2%; Pf growth 48h: 87%

What do the screens show for `Cc1ccc2[nH]c(=O)c3cc(C(=O)N(C)Cc4ccco4)sc3c2c1`?
Pf growth 96h: -19%; Cycloheximide cs: 23*; NS1 inh: -49%; Shiga inhibitor: 48; SARS PLpro yeast: inconclusive

Results for COc1ccccc1CC(=O)Nc1ccc2c(C)cc(=O)oc2c1 ?
Pf growth 96h: -15%; Cycloheximide cs: 2; NS1 inh: 20%; Shiga inhibitor: 12; SARS PLpro yeast: -6%; Pf growth 48h: 9%

What do the screens show for `Cc1nc2ccccc2c(=O)n1NC(=O)C1CC1C` (configuration not stated)?
Pf growth 96h: 18%[5.75 µM]; Cycloheximide cs: -4; Shiga inhibitor: 12; SARS PLpro yeast: 1%; Pf growth 48h: -3%

Results for N#Cc1nc(-c2ccc(Cl)cc2)oc1NCCc1ccccn1 ?
Pf growth 96h: inconclusive; Cycloheximide cs: 12*; NS1 inh: -4%; Shiga inhibitor: 35*; SARS PLpro yeast: 4%; Pf growth 48h: 54%

What do the screens show for `CC(C)(C)OC(=O)NCCCCCNC(=O)c1nc[nH]c1C(=O)N1CCN(C(=O)OC(C)(C)C)CC1`?
Pf growth 96h: inconclusive; SARS PLpro yeast: 8%; Pf growth 48h: inconclusive

What do the screens show for `CCCNS(=O)(=O)c1ccc(CCC(=O)N2CCN(c3ccc(F)cc3)CC2)cc1`?
Pf growth 96h: 42%; Cycloheximide cs: -6; NS1 inh: 4%; Shiga inhibitor: -17; SARS PLpro yeast: 6%; Pf growth 48h: 1%

Results for O=C(N/N=C/c1ccco1)c1ccccc1OCc1ccc(Br)cc1 ?
Pf growth 96h: 13µM*; Cycloheximide cs: 33*; NS1 inh: -3%; Shiga inhibitor: 118*; SARS PLpro yeast: -16%; Pf growth 48h: 2%

Results for COC(=O)c1ccccc1NC(=O)C1CC(c2ccccc2O)=NO1 (configuration not stated) ?
Cycloheximide cs: -1; NS1 inh: 0%; Shiga inhibitor: 10; SARS PLpro yeast: 4%; Pf growth 48h: inconclusive

How did Cc1oc2c(CN3CCCCC3)c(O)ccc2c(=O)c1-c1ccc(Br)cc1 do in these assays?
Pf growth 96h: 1.2µM*; Cycloheximide cs: -2; NS1 inh: 3%; Shiga inhibitor: 1; SARS PLpro yeast: 2%; Pf growth 48h: inconclusive

Results for CC(C)n1nnc(-c2ccc(OCc3ccccc3F)cc2)n1 ?
Pf growth 96h: 8.3µM*; Cycloheximide cs: 26*; NS1 inh: -45%; SARS PLpro yeast: -7%; Pf growth 48h: 29%

What do the screens show for `CCOC(=O)C[n+]1c(C)csc1C`?
Pf growth 96h: -13%; Cycloheximide cs: 1; NS1 inh: 0%; Shiga inhibitor: -4; SARS PLpro yeast: -3%; Pf growth 48h: -1%

What do the screens show for `CCOc1ccc(CNc2nnnn2C)cc1`?
Pf growth 96h: -8%; Cycloheximide cs: -2; NS1 inh: 4%; SARS PLpro yeast: inconclusive; Pf growth 48h: -24%

How did COc1cccc(/C(O)=C/c2nc3ccc(C(=O)NCCc4ccc(Cl)cc4)cc3[nH]c2=O)c1 do in these assays?
Pf growth 96h: 85%; Cycloheximide cs: 2; NS1 inh: 18%; Shiga inhibitor: -3; SARS PLpro yeast: -21%; Pf growth 48h: 10%

What do the screens show for `O=C(Cc1ccc(Cl)cc1)Nc1ccc(NC(=O)c2ccccc2)cc1`?
Pf growth 96h: 5%; Cycloheximide cs: 4; NS1 inh: 7%; Shiga inhibitor: 14; SARS PLpro yeast: 5%; Pf growth 48h: 5%

How did COCCSc1nnc(NC(=O)C2CC(=O)N(CCc3ccc(F)cc3)C2)s1 (configuration not stated) do in these assays?
Pf growth 96h: inconclusive; Cycloheximide cs: -4; NS1 inh: 8%; Shiga inhibitor: -1; SARS PLpro yeast: -7%; Pf growth 48h: inconclusive
